Screening data as filed in PubChem BioAssay.
Sm TGR block – S. mansoni TGR enzyme inhibition; AID 485364; 360,000 tested, 3% active; Potency, µM (highest dose often 114 µM), without a hit: at the highest dose activity change, negative = inhibition, hits mostly inhibitors; purified TGR, DTNB reduction, TNB absorbance 405 nm; Q962Y6; also: nearly all actives have a fitted effect of over 60% in size
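First, TGR (20 nM dispensed) and NADPH were mixed with compound. Second, a 15 min room-temperature incubation followed. Third, further NADPH and then DTNB were added to start the reaction. Finally, TNB absorbance was monitored kinetically.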
RE007 growth inh – less growth of the S. pombe RE007 Vpr strain; 360,000 tested, 0.21% active; Potency, µM (doses to about 92.2 µM), for the others: at the top dose activity change, negative = less growth, hits mostly inhibitors; S. pombe RE007 Vpr strain, BacTiter-Glo ATP luminescence, 24 h; active = well fitted falling curve with a large enough effect; inconclusive = small, poorly fitted or top-dose-only effect; inactive = no such curve, though single readings can be large or run the other way; also: nearly all actives have a fitted effect of over 50% in size
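Fission yeast RE007 carrying one integrated HIV-1 vpr copy, seeded at OD 0.01 in PMG+AL medium with 23 nL pinned compound. Grown 24 h at 30 degrees; viability read by BacTiter-Glo luminescence after 5 min.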
AMA1-RON2 inh – inhibitors of Plasmodium falciparum AMA1-RON2 interaction; Potency, µM (titrated, usually from 58.2 µM), for inactives: at the top dose activity change, negative = inhibition, hits mostly inhibitors; 360,000 tested, 0.2% active; AlphaScreen AMA1-biotinylated RON2 peptide binding; AID 720542;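 also: 0% = vehicle wells and -100% = peptide control; nearly all actives have a fitted effect of over 45% in size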
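AMA1 (3D7) with his tag at 25 nM final met compounds first, then biotinylated RON2 peptide at 25 nM; detection used donor plus acceptor beads, 10 µg/mL apiece, read by AlphaScreen after 30 min at room temperature.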
LmPK inhibitor – blocks Leishmania mexicana pyruvate kinase activity; purified LmPK, Kinase-Glo ATP luminescence, 1 h; Potency, µM (highest dose often 57.5 µM), inactives show at the highest dose activity change, negative = inhibition, usual class: inhibitors; 290,000 tested, 0.37% active; AID 1721
Target sequence (Q27686 whole entry, looked up): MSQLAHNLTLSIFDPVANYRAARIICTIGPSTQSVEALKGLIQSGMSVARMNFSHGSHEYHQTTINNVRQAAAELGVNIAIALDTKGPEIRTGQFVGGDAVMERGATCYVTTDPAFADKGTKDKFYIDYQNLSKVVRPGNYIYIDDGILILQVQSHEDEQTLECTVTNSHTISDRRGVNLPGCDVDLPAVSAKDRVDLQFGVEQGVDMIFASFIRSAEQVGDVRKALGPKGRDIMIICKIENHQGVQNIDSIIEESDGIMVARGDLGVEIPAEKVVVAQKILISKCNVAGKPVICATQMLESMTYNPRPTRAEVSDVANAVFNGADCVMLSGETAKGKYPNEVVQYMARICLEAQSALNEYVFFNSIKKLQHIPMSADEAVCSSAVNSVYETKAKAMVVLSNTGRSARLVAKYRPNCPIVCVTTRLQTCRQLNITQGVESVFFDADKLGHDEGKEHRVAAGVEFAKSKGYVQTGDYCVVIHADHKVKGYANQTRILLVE
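Purified LmPK (0.1 nM) converted ADP (0.1 mM) to ATP with PEP (0.5 mM) in imidazole buffer pH 7.2 with KCl and MgCl2, 1 h at room temperature. ATP was read by Kinase-Glo luminescence; data normalized to uninhibited and no-enzyme controls.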
Tb PYK inh – T. brucei pyruvate kinase inhibition; TbPYK enzyme, Kinase-Glo Plus ATP luminescence, 45 min; Q57TT1; 410,000 tested, 0.12% active; Potency, µM (doses to about 76.8 µM), inactives show at the top dose activity, negative = inhibition, most hits filed as inhibitors; also: nearly all actives have a fitted effect of over 50% in size
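Enzyme and substrate buffer are dispensed first and compound is pin-transferred. ADP at 130 uM final then starts the reaction, which runs 45 min at room temperature. Detection reagent is added for 10 min before luminescence is imaged.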
Numbers without * were called inactive; ? = inconclusive; nt = no result given; [ ] = another dose, or the depositor's remark. Rows were chosen to be rich in hits. Some 3.2% of all compounds tested hit in one or more screens of this group. Unless noted, calls follow the shape of the dose curve; as a rule, active = well fitted curve in the direction sought with a large enough effect; inconclusive = small, poorly fitted or top-dose-only effect, or another doubt; inactive = no such curve, though single readings can be large; an effect the other way counts as inactive or inconclusive. Unless noted, % is scaled to controls: 0 for no effect and ±100 for the full control effect; potency is read from the fitted curve at half-maximal effect.

SMILES | Sm TGR block | RE007 growth inh | AMA1-RON2 inh | LmPK inhibitor | Tb PYK inh
COc1ccc(-c2nc(CS(=O)CC(=O)NC3CCCCC3)c(C)o2)cc1OC (stereo not drawn) | 35.5µM* | -0.9% | -3.6% | 3.5% | -1.4%
CCOC(=O)c1cccc(NC(=O)NC(C)c2c(-n3cccc3)sc3c2CCN(C)C3)c1 (stereo not drawn) | -18.5% | nt | nt | nt | 3.8%
COc1ccc(NC(=S)Nc2ccc3nc(C)c(C)nc3c2)cc1 | 22.4µM* | -2.0% | 0.0% | 3.6% | -13.4%
COc1ccc(S(=O)(=O)NCC(c2ccco2)S(=O)(=O)c2cccs2)cc1F (stereo not drawn) | 0.1µM* | nt | nt | nt | -4.1%
CCc1ccc(-c2nn(CC(=O)NCc3ccccc3)c3c2cnc2ccc(C)cc23)cc1 | -2.3% | nt | nt | nt | -0.3%
CC(=O)c1cccc(OCc2cc(C(=O)N(C)CCC3CCOCC3)no2)c1 | 2.24µM* | 9.6% | -3.2% | 0.4% | 8.8%
Cc1ccc2c(c1)N/C(=C(\C=C(/Cl)[N+](=O)[O-])[N+](=O)[O-])N2 | 8.91µM* | nt | nt | -3.4% | nt
Cc1cccn2c(=O)cc(CSc3nnc(NC(=O)c4ccc(F)cc4)s3)nc12 | 3.9% | nt | nt | nt | 7.3%
O=C(c1ccco1)[C@@H]1[C@@H]2C(=O)N(c3ccccc3)C(=O)[C@@H]2C2c3ccccc3C=CN21 (stereo partly drawn) | 56.2µM* | -15.1% | -0.3% | 0.4% | -4.3%
O=C(CC1C(=O)NCCN1Cc1ccc(-c2ccccc2)cc1)NC1CCC1 (stereo not drawn) | ? | 5.6% | 5.6% | -3.6% | 3.3%
Cc1cccc(C)c1OCc1n[nH]c(=S)o1 | 31.6µM* | -3.6% | ? | 1.5% | ?
Cc1ccsc1/C=N\NC(=O)c1n[nH]c2c1CCC2 | -8.7% | -9.9% | -6.4%[11.6 µM] | 10µM* | -16.2%
COc1ccc(OC)c(NC(=S)NN2CCOCC2)c1 | -3.5% | -0.4% | 11.4% | -7.5% | 2.6%
Cc1cccc(NC(=O)c2ccc(-n3c(C)nnc3C)cc2)c1 | 10.0% | nt | nt | nt | 9.2%
COC1=CC(=O)c2ccccc2C1=O | nt | 22.4µM* | 6.3% | nt | -5.8%
COc1ccc(OC)c(NC(=O)c2c(NCc3cccs3)sc3c2CCCC3)c1 | -23.2% | nt | nt | nt | ?
Cc1cc(C)cc(NS(=O)(=O)c2ccc3[nH]cc(C(=O)NCc4ccco4)c(=O)c3c2)c1 | 39.8µM* | 3.5% | 8.3% | 2.0% | 0.0%
COC(=O)C1=C(O)/C(=C\c2ccc(O)c(OC)c2)N=C1C | 50.1µM* | -7.2% | 6.0% | -3.8% | -8.9%
O=C(CCc1ccc(S(=O)(=O)NC2CCCCC2)cc1)NCc1ccccn1 | 35.5µM* | -18.2% | 30.0% | -7.9% | -6.5%
COc1cc(NC(=O)C2CCN(S(=O)(=O)c3ccc4c(c3)CCCC(=O)N4)CC2)cc(OC)c1 | -2.4% | nt | nt | nt | 1.0%
Cc1cccc(-c2nc3scc(CCNS(=O)(=O)c4ccc(F)cc4C)n3n2)c1 | -1.5% | nt | nt | nt | 5.2%
CCc1cccc(-n2c(=O)c3cccnc3n2CC(=O)NCc2ccccc2)c1 | -5.1% | nt | nt | nt | -2.0%
CCCCCCC(=O)N(O)C1CC(=O)N(c2ccc(F)cc2)C1=O (stereo not drawn) | 0.631µM* | 6.31µM* | -7.5% | 1.2% | ?
Cc1cccc2c1-c1sc(C(=O)N(C)c3cccc(Cl)c3)cc1CO2 | -3.5% | nt | nt | nt | 2.3%
CCCCCCCCCCCCCCCCCCNC(=O)OC1CCN(C(=O)OC[C@H](COC(=O)N(Cc2cccc[n+]2CC)C(=O)c2ccccc2OC)OC)CC1 | nt | nt | nt | nt | 2.9%
O=C(NCC1CCCO1)c1cc(S(=O)(=O)N2CCCCC2)ccc1Cl (stereo not drawn) | 2.82µM* | -0.7% | 13.6% | nt | 2.2%
O=C(CCc1nnc2n(Cc3ccccc3Cl)c(=O)c3ccccc3n12)Nc1ccc(F)cc1 | 7.4% | nt | nt | nt | -11.0%
CCc1ccc(NC(=O)CSc2nc(=O)n(Cc3ccco3)c3c2CCC3)cc1 | 44.7µM* | nt | nt | nt | -3.7%
Cc1nc2ccn(Cc3cccnc3)c(=O)c2cc1C(=O)N1CCN(c2ccccc2)CC1 | 2.0% | nt | nt | nt | 0.5%
